About 79,000 compounds went through this panel and 15% of them were active in at least one assay; those are over-represented in the sample as a whole. Active and inactive are the calls of the source. Cut-off read from the data, not from the text of the source: active = growth inhibition above about 70%; inactive = the rest.
Experiments:
[1] = NCI Yeast Anticancer Drug Screen. Data for the rad52 strain (AID 147);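 note: 0% = growth of vehicle-treated control cultures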; details: S. cerevisiae rad52 mutant growth inhibition, stronger effect = higher value
Summary of the method: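 Genetically altered yeast (DNA damage repair defect) treated with compound; inhibition calculated relative to vehicle.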

[2] = NCI Yeast Anticancer Drug Screen. Data for the wt1 strain (AID 149);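 note: 0% = growth of vehicle-treated wt1 cultures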; details: S. cerevisiae wt1 strain (SPY 50644) growth inhibition, stronger effect = higher value
Summary of the method: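 Each compound is tested on wt1 yeast and the loss of growth versus vehicle gives the inhibition value.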

[3] = NCI Yeast Anticancer Drug Screen. Data for the rad50EPP+ strain (AID 151);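 note: 0% = growth of vehicle-treated control cultures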; details: S. cerevisiae rad50 mutant strain, stronger effect = higher value
Summary of the method: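 Strain rad50EPP+; compound exposure; % growth inhibition vs vehicle.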

[4] = NCI Yeast Anticancer Drug Screen. Data for the mgt1 strain (AID 153); details: S. cerevisiae mgt1 mutant growth inhibition, stronger effect = higher value
Summary of the method: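 Read-out: yeast growth inhibition vs vehicle control. Strain mgt1, drawn from a panel altered in DNA damage repair or cell cycle control.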

[5] = NCI Yeast Anticancer Drug Screen. Data for the rad50 strain (AID 155);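 note: 0% = growth of vehicle-only cultures of the same strain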; details: S. cerevisiae rad50 strain growth inhibition, stronger effect = higher value
Summary of the method: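 Vehicle-treated cultures provide the reference for the growth inhibition reported for compound-exposed, repair-deficient yeast.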

[6] = NCI Yeast Anticancer Drug Screen. Data for the mec2-1 strain (AID 157); details: S. cerevisiae mec2-1 strain, stronger effect = higher value
Summary of the method: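 Cells of the genetically defined mec2-1 yeast strain are incubated with test compound. Inhibition of growth is calculated against vehicle-treated controls.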

[7] = NCI Yeast Anticancer Drug Screen. Data for the rad14 strain (AID 159);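 note: 0% = growth of vehicle-treated control cultures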; details: S. cerevisiae rad14 strain growth inhibition, stronger effect = higher value
Summary of the method: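 Inhibition of growth is reported for a repair-deficient yeast mutant following compound treatment, calculated relative to cultures that received vehicle.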

[8] = NCI Yeast Anticancer Drug Screen. Data for the bub3 strain (AID 167); details: S. cerevisiae bub3 mutant strain, stronger effect = higher value
Summary of the method: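 Mutant yeast screening strain plus compound; vehicle-treated cultures serve as the 0% inhibition reference.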

[9] = NCI Yeast Anticancer Drug Screen. Data for the wt2 strain (AID 169); details: S. cerevisiae wt2 strain growth inhibition, stronger effect = higher value
Summary of the method: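 Steps: yeast strain treated with compound; growth recorded; inhibition calculated relative to cultures given vehicle alone.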

[10] = NCI Yeast Anticancer Drug Screen. Data for the mlh1 strain (AID 171);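 note: 0% = growth of vehicle-treated control cultures of the same strain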; details: S. cerevisiae mlh1 strain growth inhibition, stronger effect = higher value
Summary of the method: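 Yeast screen: mutant strain plus compound, growth scored against vehicle control wells.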

[11] = NCI Yeast Anticancer Drug Screen. Data for the sgs1 strain (AID 173);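 note: 0% = growth of vehicle-only control cultures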; details: S. cerevisiae sgs1 mutant, stronger effect = higher value
Summary of the method: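 Inhibition of yeast growth served as the measure. The mutant strain was treated with each compound, and growth was normalised to cultures receiving vehicle alone.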

[12] = NCI Yeast Anticancer Drug Screen. Data for the rad18 strain (AID 177); details: S. cerevisiae rad18 mutant growth inhibition, stronger effect = higher value
Summary of the method: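 Inhibition values reflect reduced yeast growth compared with vehicle-treated controls, using a strain engineered with a DNA damage repair defect.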

[13] = NCI Yeast Anticancer Drug Screen. Data for the sgs1 mgt1 strain (AID 161);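 note: 0% = growth of cultures given vehicle only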; details: S. cerevisiae sgs1 mgt1 strain, stronger effect = higher value
Summary of the method: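 Read-out: growth inhibition vs vehicle controls. Cells: mutant yeast strain deficient in DNA damage repair.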

[14] = NCI Yeast Anticancer Drug Screen. Data for the CLN2oe strain (AID 163);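 note: 0% = growth of vehicle-only control cultures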; details: S. cerevisiae CLN2oe strain, stronger effect = higher value
Summary of the method: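 Strain altered in cell-cycle control, incubated with compound; growth compared to solvent-treated controls.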

[15] = NCI Yeast Anticancer Drug Screen. Data for the cln2 rad14 strain (AID 165);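 note: 0% = growth equal to vehicle treated cultures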; details: S. cerevisiae cln2 rad14 strain, stronger effect = higher value
Summary of the method: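 The screen exposed genetically defined yeast (cln2 rad14) to test compounds and scored growth inhibition relative to vehicle-treated controls.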

[16] = NCI Yeast Anticancer Drug Screen. Data for the mlh1 rad18 strain (AID 175); details: S. cerevisiae mlh1 rad18 strain growth inhibition, stronger effect = higher value
Summary of the method: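 Compound-treated yeast growth, normalised to vehicle controls. Strain bears defined DNA repair mutations.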

[17] = at 5.0 µM (retest, dose inferred, filed as 0.5)
[18] = at 50.0 µM (retest, dose inferred, filed as 5.0)

Measured: growth inhibition

Cc1cc(O)c2c(c1)C(=O)C=C(Br)C2=O
inactive: [1]; at 1.2 µM 38% | [2]; at 1.2 µM -1% | [2]; at 3.7 µM -2% | [2]; at 11.0 µM 6% | [3]; at 1.2 µM 58% | [4]; at 1.2 µM 7% | [4]; at 3.7 µM 21% | [5]; at 1.2 µM 38% | [6]; at 1.2 µM 40% | [6]; at 3.7 µM 67% | [7]; at 1.2 µM 37% | [7]; at 3.7 µM 64% | [9]; at 1.2 µM -4% | [9]; at 3.7 µM 7% | [9]; at 11.0 µM 54% | [10]; at 1.2 µM 11% | [10]; at 3.7 µM 25% | [11]; at 1.2 µM 4% | [11]; at 3.7 µM 11% | [11]; at 11.0 µM 66% | [12]; at 1.2 µM 10% | [12]; at 3.7 µM 41%
active: [1]; at 3.7 µM 76% | [1]; at 11.0 µM 98% | [1]; at 33.0 µM 98% | [1]; at 100.0 µM 94% | [2]; at 33.0 µM 98% | [2]; at 100.0 µM 96% | [3]; at 3.7 µM 88% | [3]; at 11.0 µM 99% | [3]; at 33.0 µM 99% | [3]; at 100.0 µM 95% | [4]; at 11.0 µM 72% | [4]; at 33.0 µM 98% | [4]; at 100.0 µM 97% | [5]; at 3.7 µM 71% | [5]; at 11.0 µM 97% | [5]; at 33.0 µM 99% | [5]; at 100.0 µM 94% | [6]; at 11.0 µM 94% | [6]; at 33.0 µM 99% | [6]; at 100.0 µM 98% | [7]; at 11.0 µM 97% | [7]; at 33.0 µM 99% | [7]; at 100.0 µM 96% | [8]; at 1.2 µM 88% | [8]; at 3.7 µM 86% | [8]; at 11.0 µM 98% | [8]; at 33.0 µM 92% | [8]; at 100.0 µM 98% | [9]; at 33.0 µM 99% | [9]; at 100.0 µM 97% | [10]; at 11.0 µM 71% | [10]; at 33.0 µM 99% | [10]; at 100.0 µM 98% | [11]; at 33.0 µM 99% | [11]; at 100.0 µM 96% | [12]; at 11.0 µM 95% | [12]; at 33.0 µM 98% | [12]; at 100.0 µM 94%

CCC(=O)N(c1ccccc1)C(C)CN1CCC(O)(c2cccc(C(F)(F)F)c2)CC1 (stereo not drawn)
active: [1]; at 100.0 µM 83% | [5]; at 100.0 µM 76% | [7]; at 100.0 µM 97% | [14]; at 100.0 µM 73% | [8]; at 100.0 µM 89% | [9]; at 100.0 µM 96% | [10]; at 100.0 µM 91% | [11]; at 100.0 µM 94%
inactive: [1]; at 1.2 µM 0% | [1]; at 3.7 µM 4% | [1]; at 11.0 µM 13% | [1]; at 33.0 µM 27% | [2]; at 1.2 µM 2% | [2]; at 3.7 µM 6% | [2]; at 11.0 µM 11% | [2]; at 33.0 µM 22% | [2]; at 100.0 µM 46% | [3]; at 1.2 µM -3% | [3]; at 3.7 µM -3% | [3]; at 11.0 µM -1% | [3]; at 33.0 µM -2% | [3]; at 100.0 µM -1% | [5]; at 1.2 µM -2% | [5]; at 3.7 µM -7% | [5]; [17] 21% | [5]; at 11.0 µM 3% | [5]; at 33.0 µM 26% | [5]; [18] 4% | [5]; at 50.0 µM 62.3% | [6]; at 1.2 µM 0% | [6]; at 3.7 µM 7% | [6]; [17] -2% | [6]; at 11.0 µM 17% | [6]; at 33.0 µM 23% | [6]; [18] 10% | [6]; at 50.0 µM 10.2% | [6]; at 100.0 µM 57% | [7]; at 1.2 µM 6% | [7]; at 3.7 µM 18% | [7]; at 11.0 µM 48% | [7]; at 33.0 µM 68% | [13]; [17] -4% | [13]; [18] 41% | [13]; at 50.0 µM 68.2% | [14]; at 1.2 µM 2% | [14]; at 3.7 µM 1% | [14]; at 11.0 µM 13% | [14]; at 33.0 µM 41% | [15]; [17] 7% | [15]; [18] 43% | [15]; at 50.0 µM 18.6% | [8]; at 1.2 µM 1% | [8]; at 3.7 µM 3% | [8]; [17] 4% | [8]; at 11.0 µM 17% | [8]; at 33.0 µM 49% | [8]; [18] 51% | [8]; at 50.0 µM 65.2% | [9]; at 1.2 µM 0% | [9]; at 3.7 µM 5% | [9]; at 11.0 µM 16% | [9]; at 33.0 µM 44% | [10]; at 1.2 µM 2% | [10]; at 3.7 µM 6% | [10]; at 11.0 µM 17% | [10]; at 33.0 µM 44% | [11]; at 1.2 µM 2% | [11]; at 3.7 µM 10% | [11]; at 11.0 µM 20% | [11]; at 33.0 µM 60% | [16]; [17] -3% | [16]; [18] 37% | [16]; at 50.0 µM 38.9%

Reference: PubChem BioAssay (NCI)
